Data published in the supplement of paper PMC11732987, “Enantioselective OTUD7B fragment discovery through chemoproteomics screening and high-throughput optimisation” (Communications Chemistry, 2025).

What was measured:
Test in all cases: log2 ratio of Biotin-Ahx-Ub-VS probe labelling (fragment/DMSO); higher = less target engagement (more negative = stronger competition), active = hit call of the paper (q ≤ 0.05, log2 ratio ≤ -1)
Conditions in all cases: compound concentration: 200 uM; treatment time: 3 h
[1] = target: T1, USP19 (UniProt O94966)
T1 sequence (whole entry): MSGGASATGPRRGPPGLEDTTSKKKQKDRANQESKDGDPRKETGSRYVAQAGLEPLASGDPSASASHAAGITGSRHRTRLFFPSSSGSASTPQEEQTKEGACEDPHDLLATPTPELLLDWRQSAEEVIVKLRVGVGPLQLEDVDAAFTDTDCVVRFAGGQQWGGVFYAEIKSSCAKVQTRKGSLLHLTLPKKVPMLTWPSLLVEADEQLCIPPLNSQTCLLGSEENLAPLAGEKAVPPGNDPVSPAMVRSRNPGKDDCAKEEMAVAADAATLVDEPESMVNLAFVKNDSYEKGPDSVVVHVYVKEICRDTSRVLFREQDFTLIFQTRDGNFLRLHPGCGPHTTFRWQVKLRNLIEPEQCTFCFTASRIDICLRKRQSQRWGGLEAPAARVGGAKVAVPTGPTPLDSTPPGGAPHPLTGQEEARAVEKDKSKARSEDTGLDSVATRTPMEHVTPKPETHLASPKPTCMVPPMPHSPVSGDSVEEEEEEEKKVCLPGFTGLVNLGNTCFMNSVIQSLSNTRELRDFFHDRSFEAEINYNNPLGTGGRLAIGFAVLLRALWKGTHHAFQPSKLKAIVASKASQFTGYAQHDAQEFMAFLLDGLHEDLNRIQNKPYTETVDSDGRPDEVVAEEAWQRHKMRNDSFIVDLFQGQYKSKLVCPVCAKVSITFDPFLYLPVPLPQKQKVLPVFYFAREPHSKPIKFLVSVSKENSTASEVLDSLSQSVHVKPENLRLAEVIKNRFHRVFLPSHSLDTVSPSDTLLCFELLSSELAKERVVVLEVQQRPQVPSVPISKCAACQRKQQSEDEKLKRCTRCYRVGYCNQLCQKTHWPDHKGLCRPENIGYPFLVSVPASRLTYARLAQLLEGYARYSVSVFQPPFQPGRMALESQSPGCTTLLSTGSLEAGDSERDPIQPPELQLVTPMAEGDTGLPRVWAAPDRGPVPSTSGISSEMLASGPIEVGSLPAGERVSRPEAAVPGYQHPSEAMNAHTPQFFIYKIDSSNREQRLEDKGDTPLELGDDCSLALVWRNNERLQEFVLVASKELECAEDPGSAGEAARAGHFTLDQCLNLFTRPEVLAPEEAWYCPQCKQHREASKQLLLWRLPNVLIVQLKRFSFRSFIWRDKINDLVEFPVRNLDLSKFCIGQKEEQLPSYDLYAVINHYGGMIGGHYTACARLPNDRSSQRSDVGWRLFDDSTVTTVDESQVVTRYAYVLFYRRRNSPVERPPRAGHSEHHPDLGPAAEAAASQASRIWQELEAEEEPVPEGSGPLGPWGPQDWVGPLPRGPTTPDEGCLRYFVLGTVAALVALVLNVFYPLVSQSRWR
How it was run: (§1)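 Each value is an average log2 ratio of fragment to vehicle, tested by unpaired t-test. The underlying Spectronaut label-free quantities were global-median-normalised, and only proteins with ≥2 unique peptides were included. Triplicate HEK293T lysate samples (495 µg) were exposed to fragment at 200 µM or vehicle for 3 h, then to Biotin-Ahx-Ub-VS at 0.5 µM final for 1 h, before NeutrAvidin enrichment of labelled DUBs, LysC and trypsin digestion, and diaPASEF LC-MS/MS.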

[2] = target: T2, USP22 (UniProt Q9UPT9)
T2 sequence (whole entry): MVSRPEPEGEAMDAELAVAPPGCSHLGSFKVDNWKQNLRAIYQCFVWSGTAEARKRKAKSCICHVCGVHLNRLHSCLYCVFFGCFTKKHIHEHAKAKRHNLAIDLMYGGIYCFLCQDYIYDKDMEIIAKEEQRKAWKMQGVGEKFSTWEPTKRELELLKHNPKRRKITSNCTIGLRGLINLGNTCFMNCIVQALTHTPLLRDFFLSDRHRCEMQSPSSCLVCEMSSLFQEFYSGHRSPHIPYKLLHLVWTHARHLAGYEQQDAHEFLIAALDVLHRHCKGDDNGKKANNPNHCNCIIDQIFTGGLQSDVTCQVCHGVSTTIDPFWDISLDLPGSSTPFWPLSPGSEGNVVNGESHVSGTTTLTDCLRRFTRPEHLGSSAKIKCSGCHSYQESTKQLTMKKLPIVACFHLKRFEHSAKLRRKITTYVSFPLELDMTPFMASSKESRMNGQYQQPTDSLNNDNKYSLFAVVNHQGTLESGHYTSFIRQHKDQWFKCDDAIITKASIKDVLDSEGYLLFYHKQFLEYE
How it was run: as §1

[3] = target: USP24 (UniProt Q9UPU5)
How it was run: as §1

[4] = target: T3, USP25 (UniProt Q9UHP3)
T3 sequence (whole entry): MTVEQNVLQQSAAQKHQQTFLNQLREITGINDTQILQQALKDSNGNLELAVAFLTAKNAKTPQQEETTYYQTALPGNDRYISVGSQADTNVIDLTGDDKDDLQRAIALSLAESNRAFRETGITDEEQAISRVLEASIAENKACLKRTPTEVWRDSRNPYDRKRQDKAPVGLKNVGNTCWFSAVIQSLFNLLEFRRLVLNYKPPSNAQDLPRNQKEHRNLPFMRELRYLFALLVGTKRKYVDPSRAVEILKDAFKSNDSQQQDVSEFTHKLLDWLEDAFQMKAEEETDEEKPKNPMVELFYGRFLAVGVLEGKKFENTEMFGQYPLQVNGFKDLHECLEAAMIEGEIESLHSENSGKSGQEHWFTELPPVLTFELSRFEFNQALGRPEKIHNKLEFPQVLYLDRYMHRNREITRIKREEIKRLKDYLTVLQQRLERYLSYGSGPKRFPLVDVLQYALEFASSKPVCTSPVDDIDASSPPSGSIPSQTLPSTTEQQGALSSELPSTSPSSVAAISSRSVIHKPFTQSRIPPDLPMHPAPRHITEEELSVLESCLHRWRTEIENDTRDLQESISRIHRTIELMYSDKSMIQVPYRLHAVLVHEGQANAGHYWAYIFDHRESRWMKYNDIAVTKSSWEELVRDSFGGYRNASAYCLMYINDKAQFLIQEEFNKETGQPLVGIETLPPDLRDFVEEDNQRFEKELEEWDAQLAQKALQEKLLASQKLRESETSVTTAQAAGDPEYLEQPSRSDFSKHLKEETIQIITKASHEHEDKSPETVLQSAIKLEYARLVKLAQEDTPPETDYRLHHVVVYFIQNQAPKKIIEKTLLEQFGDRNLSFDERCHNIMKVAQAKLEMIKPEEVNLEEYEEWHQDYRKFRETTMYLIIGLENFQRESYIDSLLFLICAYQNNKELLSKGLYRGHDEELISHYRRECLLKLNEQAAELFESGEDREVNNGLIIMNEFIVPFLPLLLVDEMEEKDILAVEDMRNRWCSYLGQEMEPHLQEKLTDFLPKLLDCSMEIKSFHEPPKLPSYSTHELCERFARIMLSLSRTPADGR
How it was run: as §1

[5] = target: T4, USP28 (UniProt Q96RU2)
T4 sequence (whole entry): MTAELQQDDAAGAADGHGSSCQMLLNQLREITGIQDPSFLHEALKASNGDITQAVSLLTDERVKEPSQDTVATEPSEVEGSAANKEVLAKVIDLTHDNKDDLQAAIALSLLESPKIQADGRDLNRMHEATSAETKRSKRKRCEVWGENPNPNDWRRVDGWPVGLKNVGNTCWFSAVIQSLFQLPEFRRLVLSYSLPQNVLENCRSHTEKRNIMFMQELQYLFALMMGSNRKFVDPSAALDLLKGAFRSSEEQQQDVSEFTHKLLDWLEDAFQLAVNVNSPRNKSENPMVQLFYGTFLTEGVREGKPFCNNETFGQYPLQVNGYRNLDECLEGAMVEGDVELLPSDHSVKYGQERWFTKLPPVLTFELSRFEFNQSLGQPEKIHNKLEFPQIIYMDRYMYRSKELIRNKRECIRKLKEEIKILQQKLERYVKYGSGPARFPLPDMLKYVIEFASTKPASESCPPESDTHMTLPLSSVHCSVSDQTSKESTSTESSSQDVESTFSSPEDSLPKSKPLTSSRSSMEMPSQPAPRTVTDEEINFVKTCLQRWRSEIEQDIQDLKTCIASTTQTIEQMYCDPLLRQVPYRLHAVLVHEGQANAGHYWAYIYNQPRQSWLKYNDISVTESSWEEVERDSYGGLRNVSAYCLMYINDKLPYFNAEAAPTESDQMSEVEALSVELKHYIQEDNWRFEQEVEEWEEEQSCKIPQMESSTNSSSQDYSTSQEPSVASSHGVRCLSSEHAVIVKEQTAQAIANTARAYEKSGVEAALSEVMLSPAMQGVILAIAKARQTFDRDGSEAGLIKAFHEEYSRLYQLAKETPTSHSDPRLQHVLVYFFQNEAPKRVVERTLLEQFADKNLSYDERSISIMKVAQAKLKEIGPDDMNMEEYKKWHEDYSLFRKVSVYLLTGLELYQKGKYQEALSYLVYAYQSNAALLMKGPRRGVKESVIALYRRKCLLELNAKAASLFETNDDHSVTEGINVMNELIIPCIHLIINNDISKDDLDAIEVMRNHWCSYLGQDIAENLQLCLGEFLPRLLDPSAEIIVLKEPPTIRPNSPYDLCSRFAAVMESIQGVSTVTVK
How it was run: as §1

Measured: log2 ratio of Biotin-Ahx-Ub-VS probe labelling

Chain of USP24 (Q9UPU5 whole entry): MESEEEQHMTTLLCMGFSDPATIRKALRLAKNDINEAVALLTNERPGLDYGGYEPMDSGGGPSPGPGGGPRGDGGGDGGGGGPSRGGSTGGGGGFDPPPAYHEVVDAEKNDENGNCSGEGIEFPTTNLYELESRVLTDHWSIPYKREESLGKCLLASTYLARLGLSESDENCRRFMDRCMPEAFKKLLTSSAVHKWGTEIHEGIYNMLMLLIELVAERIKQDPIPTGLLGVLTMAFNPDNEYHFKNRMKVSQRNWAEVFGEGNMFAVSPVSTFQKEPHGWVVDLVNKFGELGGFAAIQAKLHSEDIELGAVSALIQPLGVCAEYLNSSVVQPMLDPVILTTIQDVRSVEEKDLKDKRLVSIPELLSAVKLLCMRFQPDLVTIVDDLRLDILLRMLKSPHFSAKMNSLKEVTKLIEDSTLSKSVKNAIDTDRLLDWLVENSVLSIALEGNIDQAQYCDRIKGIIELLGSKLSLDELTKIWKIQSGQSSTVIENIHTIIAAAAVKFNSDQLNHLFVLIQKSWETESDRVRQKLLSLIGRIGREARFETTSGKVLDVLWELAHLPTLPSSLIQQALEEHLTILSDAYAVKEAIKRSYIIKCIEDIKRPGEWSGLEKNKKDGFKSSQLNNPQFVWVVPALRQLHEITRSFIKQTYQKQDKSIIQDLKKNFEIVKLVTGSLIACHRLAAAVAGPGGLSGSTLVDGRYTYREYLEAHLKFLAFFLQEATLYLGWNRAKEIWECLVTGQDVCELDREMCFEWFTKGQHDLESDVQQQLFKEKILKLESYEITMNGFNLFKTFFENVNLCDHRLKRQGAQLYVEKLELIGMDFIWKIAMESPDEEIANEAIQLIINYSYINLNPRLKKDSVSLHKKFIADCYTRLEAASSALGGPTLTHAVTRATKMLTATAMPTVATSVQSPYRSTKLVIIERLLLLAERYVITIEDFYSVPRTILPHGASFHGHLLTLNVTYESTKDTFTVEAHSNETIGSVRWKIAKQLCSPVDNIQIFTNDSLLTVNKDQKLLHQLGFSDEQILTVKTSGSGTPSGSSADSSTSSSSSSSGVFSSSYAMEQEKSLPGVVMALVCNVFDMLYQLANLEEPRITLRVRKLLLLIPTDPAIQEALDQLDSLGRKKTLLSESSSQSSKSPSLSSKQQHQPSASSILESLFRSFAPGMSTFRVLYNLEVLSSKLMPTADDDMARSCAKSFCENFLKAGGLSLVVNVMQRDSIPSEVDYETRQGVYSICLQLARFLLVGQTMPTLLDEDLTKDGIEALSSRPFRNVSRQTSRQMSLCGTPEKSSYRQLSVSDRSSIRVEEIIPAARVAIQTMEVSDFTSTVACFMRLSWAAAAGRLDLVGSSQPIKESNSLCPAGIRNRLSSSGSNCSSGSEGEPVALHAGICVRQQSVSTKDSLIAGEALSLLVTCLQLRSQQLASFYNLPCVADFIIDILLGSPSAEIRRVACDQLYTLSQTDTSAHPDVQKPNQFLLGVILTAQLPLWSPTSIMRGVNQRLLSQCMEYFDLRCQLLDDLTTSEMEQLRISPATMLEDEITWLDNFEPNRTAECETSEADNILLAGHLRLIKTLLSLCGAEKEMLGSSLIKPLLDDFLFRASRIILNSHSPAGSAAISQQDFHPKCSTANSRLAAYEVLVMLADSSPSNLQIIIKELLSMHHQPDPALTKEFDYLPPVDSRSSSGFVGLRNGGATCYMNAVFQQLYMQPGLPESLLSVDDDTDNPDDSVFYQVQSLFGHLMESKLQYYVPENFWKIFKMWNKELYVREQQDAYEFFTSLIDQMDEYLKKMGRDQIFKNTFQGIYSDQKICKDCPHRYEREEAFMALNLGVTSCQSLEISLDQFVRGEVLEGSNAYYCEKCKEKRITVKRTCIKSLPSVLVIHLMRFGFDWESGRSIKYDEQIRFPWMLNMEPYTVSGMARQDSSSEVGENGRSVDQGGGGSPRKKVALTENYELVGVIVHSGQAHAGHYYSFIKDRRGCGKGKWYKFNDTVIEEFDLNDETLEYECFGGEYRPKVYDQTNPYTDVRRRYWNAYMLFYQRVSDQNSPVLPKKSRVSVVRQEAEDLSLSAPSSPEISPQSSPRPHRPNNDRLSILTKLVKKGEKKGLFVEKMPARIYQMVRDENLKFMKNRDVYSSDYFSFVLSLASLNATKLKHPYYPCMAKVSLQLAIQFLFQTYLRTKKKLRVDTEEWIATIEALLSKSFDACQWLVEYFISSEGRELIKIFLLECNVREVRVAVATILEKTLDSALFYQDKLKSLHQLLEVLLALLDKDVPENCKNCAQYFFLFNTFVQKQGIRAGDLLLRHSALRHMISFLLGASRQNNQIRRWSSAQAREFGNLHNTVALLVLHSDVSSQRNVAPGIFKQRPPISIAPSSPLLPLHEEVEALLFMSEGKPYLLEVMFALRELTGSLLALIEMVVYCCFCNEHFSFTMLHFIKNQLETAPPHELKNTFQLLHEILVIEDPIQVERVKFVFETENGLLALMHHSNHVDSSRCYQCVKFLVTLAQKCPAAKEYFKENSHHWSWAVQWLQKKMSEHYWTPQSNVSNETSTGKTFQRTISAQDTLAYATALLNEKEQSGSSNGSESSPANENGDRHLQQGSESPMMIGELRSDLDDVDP

O=C(CCl)Nc1cccc(NC(=O)c2ccccc2)c1
inactive: [1] 0.0261 | [2] 0.406 | [3] 0.05 | [4] -0.383 | [5] -0.173
